Measured values as given in the supplement of paper PMC10849652.
The full data set covers some 8,800 targets. This sample favours those with a hit. About 0.5% of all pairs of compound and target were hits.

How the values were obtained:
Assay in all cases: log2 fold change, soluble protein after heating vs DMSO (PISA); higher = thermal stabilisation; K562 lysate, 10 uM; active = over 0.2 and 3.5 SD of the protein, either way, in both replicates (recomputed)
[1] = compound: NCC(=O)Nc1ccc(-n2nc(C(F)(F)F)cc2-c2ccc3c(ccc4ccccc43)c2)cc1
Outline: (§1)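 To prepare the extract, K562 pellets were dounce-homogenised in PBS pH 7.4 with 1 mM MgCl2, giving crude material at 1 mg/mL protein. This was treated with 10 μM compound for 30 min, then heated in aliquots for 3 min over 48°C-58°C before pooling and addition of NP-40 to 0.5% at 4°C. Centrifugation at 21,000xg for 90 min left soluble protein in the supernatant, which TMTpro 16plex LC-MS/MS quantified with equalised channel sums. Results are log-two fold changes in thermal stability compared with solvent controls, from duplicates.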

vorinostat = compound: O=C(CCCCCCC(=O)Nc1ccccc1)NO [vorinostat]
Outline: as §1

silmitasertib = compound: O=C(O)c1ccc2c(c1)nc(Nc1cccc(Cl)c1)c1ccncc12 [silmitasertib]
Outline: as §1

[2] = compound: O=C1NC(=O)C(c2cnc3ccccn23)=C1c1cn2c3c(cc(F)cc13)CN(C(=O)N1CCCCC1)CC2
Outline: as §1

entospletinib = compound: c1cn2cc(-c3ccc4cn[nH]c4c3)nc(Nc3ccc(N4CCOCC4)cc3)c2n1 [entospletinib]
Outline: as §1

Measured: log2 fold change

N6AMT1 (UniProt Q9Y5N5)
inactive: [1] -0.043 | vorinostat 0.076 | silmitasertib -0.025 | [2] -0.007 | entospletinib -0.011

MYH11 isoform 2 (UniProt P35749)
inactive: [1] 0.014 | vorinostat 0.042 | silmitasertib 0.02 | [2] -0.005 | entospletinib 0.013

NSUN7 (UniProt Q8NE18)
inactive: [1] 0.241 | vorinostat -0.003 | silmitasertib 0.005 | [2] -0.108 | entospletinib -0.042

PAGE2B (UniProt Q5JRK9)
Sequence of UniProt Q5JRK9 (Q5JRK9 whole entry, looked up): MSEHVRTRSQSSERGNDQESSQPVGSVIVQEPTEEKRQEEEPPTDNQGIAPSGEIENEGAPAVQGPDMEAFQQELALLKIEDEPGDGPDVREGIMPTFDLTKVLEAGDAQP
inactive: [1] 0.057 | silmitasertib -0.001 | [2] 0.02 | entospletinib 0.017
active: vorinostat 0.474

NFKBIB (UniProt Q15653)
inactive: [1] -0.052 | vorinostat -0.204 | silmitasertib 0.04 | [2] 0.024 | entospletinib 0

NUDT4 (UniProt Q9NZJ9)
Sequence of UniProt Q9NZJ9 (Q9NZJ9 whole entry, looked up): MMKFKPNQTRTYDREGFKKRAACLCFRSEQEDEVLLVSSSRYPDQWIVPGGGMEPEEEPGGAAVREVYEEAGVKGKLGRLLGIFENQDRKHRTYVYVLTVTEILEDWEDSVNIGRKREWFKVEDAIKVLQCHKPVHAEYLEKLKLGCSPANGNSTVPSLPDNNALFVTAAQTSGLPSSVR
inactive: [1] -0.144 | vorinostat -0.162 | silmitasertib 0.028 | [2] 0.03 | entospletinib -0.01

OGFOD2 (UniProt Q6N063)
inactive: [1] 0.023 | vorinostat -0.075 | silmitasertib 0.038 | [2] 0.022 | entospletinib -0.001

MTCH2 (UniProt Q9Y6C9)
inactive: [1] -0.016 | silmitasertib -0.001 | [2] -0.075 | entospletinib 0.026
active: vorinostat -0.432

MSH3 (UniProt P20585)
inactive: [1] 0.044 | silmitasertib 0.055 | [2] -0.017 | entospletinib 0.025
active: vorinostat -0.316

MRPL53 (UniProt Q96EL3)
inactive: [1] -0.052 | vorinostat -0.119 | silmitasertib 0.042 | [2] -0.024 | entospletinib 0.033

MYCBP2 (UniProt O75592)
inactive: [1] 0.031 | silmitasertib -0.002 | [2] 0.007 | entospletinib -0.002
active: vorinostat -0.223

PANK1 (UniProt Q8TE04)
inactive: [1] 0.01 | vorinostat -0.084 | silmitasertib 0.004 | [2] -0.039 | entospletinib 0.08

NUDT6 (UniProt P53370)
inactive: [1] 0.128 | vorinostat 0.038 | silmitasertib -0.096 | [2] 0.02 | entospletinib -0.225

NUP205 (UniProt Q92621)
Sequence of UniProt Q92621 (Q92621 whole entry, looked up): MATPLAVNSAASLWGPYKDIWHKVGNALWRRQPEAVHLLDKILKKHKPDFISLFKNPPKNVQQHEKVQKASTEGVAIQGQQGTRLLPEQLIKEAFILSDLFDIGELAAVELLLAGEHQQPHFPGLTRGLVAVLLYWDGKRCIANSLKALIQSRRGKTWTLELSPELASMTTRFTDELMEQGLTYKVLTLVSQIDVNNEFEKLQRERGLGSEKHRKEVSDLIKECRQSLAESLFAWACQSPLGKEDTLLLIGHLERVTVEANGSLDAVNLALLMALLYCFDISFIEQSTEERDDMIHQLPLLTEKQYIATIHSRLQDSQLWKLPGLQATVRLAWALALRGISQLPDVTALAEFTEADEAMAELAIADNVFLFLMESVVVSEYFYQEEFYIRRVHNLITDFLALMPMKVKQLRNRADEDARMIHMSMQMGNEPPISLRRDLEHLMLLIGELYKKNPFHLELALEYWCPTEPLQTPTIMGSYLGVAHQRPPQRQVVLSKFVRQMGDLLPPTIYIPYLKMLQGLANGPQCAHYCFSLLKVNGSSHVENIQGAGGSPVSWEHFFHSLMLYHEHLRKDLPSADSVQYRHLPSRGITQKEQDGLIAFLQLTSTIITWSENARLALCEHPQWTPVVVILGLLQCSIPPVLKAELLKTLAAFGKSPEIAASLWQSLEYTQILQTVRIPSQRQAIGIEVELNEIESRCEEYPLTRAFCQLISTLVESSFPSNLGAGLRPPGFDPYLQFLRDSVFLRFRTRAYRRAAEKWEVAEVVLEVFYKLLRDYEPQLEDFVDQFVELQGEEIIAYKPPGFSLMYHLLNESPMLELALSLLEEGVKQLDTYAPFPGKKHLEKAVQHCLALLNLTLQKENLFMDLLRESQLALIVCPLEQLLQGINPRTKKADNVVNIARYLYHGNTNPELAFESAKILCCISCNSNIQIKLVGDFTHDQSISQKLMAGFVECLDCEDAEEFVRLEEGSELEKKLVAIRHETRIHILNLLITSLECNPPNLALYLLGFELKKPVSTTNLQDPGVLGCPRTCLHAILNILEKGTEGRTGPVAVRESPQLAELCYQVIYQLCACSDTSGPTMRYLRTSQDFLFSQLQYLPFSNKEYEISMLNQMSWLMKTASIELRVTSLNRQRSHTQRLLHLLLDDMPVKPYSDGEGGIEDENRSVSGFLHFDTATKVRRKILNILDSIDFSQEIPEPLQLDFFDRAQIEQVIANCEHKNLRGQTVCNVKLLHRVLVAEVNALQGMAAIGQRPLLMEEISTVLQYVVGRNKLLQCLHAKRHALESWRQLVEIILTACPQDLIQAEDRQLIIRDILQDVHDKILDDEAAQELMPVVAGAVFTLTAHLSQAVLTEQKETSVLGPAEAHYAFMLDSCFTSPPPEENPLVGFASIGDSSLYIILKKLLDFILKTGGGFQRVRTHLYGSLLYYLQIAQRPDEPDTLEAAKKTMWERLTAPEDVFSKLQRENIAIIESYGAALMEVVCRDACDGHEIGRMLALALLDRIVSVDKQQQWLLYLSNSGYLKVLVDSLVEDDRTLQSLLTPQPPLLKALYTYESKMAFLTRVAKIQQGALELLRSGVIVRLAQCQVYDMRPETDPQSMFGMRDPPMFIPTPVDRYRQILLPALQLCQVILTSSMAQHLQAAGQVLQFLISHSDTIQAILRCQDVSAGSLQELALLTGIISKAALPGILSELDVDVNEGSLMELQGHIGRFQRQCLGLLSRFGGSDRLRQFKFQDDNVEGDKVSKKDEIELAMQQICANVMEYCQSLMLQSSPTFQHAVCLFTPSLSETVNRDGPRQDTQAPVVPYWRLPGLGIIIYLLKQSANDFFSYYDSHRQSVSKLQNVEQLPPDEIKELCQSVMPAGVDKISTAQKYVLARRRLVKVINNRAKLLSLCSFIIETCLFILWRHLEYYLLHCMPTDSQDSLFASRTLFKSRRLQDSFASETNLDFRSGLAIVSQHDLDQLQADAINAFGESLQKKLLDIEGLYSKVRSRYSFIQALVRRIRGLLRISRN
active: vorinostat -0.335
inactive: [1] 0.003 | silmitasertib 0.037 | [2] 0.001 | entospletinib 0.005

MTHFD1L (UniProt B7ZM99)
active: vorinostat -0.408
inactive: [1] 0.031 | silmitasertib 0.07 | [2] 0.045 | entospletinib -0.02

PANK4 (UniProt Q9NVE7)
active: vorinostat -0.423
inactive: [1] 0.012 | silmitasertib -0.03 | [2] 0.055 | entospletinib 0.035

NFATC2IP (UniProt Q8NCF5)
inactive: [1] 0.041 | vorinostat -0.069 | silmitasertib -0.039 | [2] -0.07 | entospletinib 0.041

MTA2 (UniProt O94776)
inactive: [1] 0.034 | silmitasertib 0.02 | [2] 0.006 | entospletinib 0.021
active: vorinostat -0.352

OSGEP (UniProt Q9NPF4)
inactive: [1] -0.001 | vorinostat -0.038 | silmitasertib -0.109 | [2] 0.016 | entospletinib 0.002

NADK2 (UniProt Q4G0N4)
inactive: [1] -0.002 | vorinostat -0.106 | silmitasertib 0.044 | [2] 0.003 | entospletinib -0.001

NSUN2 (UniProt Q08J23)
inactive: [1] 0.004 | silmitasertib 0.03 | [2] -0.007 | entospletinib 0.011
active: vorinostat -0.42

NAT1 (UniProt P18440)
inactive: [1] -0.049 | vorinostat 0.144 | [2] 0.032 | entospletinib -0.04
active: silmitasertib 0.275

OSBP2 (UniProt Q969R2)
inactive: [1] 0.025 | vorinostat 0.055 | silmitasertib -0.147 | [2] 0.023 | entospletinib -0.102

PBK (UniProt Q96KB5)
inactive: [1] -0.029 | silmitasertib 0.013 | [2] -0.021 | entospletinib 0.035
active: vorinostat -0.269

NCOR2 (UniProt C9J0Q5)
active: vorinostat -0.27
inactive: [1] 0.093 | silmitasertib -0.016 | [2] 0.011 | entospletinib -0.074

MYCBP (UniProt Q99417)
Sequence of UniProt Q99417 (Q99417 whole entry, looked up): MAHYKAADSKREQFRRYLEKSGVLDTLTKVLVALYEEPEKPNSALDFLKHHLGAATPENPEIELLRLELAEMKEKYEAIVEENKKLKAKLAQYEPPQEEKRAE
inactive: [1] 0.006 | vorinostat 0.113 | silmitasertib -0.015 | [2] -0.025 | entospletinib -0.075

NDUFS1 isoform 2 (UniProt P28331)
inactive: [1] -0.006 | vorinostat 0.118 | silmitasertib 0.032 | [2] -0.052 | entospletinib -0.014

MXRA7 (UniProt P84157)
Sequence of UniProt P84157 (P84157 whole entry, looked up): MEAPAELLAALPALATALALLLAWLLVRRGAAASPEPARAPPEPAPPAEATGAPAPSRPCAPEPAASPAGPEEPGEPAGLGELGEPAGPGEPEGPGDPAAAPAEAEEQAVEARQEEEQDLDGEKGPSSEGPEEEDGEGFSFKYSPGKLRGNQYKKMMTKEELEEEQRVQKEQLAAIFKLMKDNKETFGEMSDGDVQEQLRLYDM
inactive: [1] 0.118 | vorinostat 0.262 | silmitasertib -0.102 | [2] 0.099 | entospletinib 0.021

NUF2 (UniProt Q9BZD4)
active: vorinostat -0.242
inactive: [1] 0.005 | silmitasertib 0.017 | [2] 0.008 | entospletinib 0.016

NELFCD (UniProt Q8IXH7)
inactive: [1] 0.023 | silmitasertib 0.049 | [2] -0.005 | entospletinib 0.032
active: vorinostat -0.322

N4BP2 (UniProt Q86UW6)
Sequence of UniProt Q86UW6 (Q86UW6 whole entry, looked up): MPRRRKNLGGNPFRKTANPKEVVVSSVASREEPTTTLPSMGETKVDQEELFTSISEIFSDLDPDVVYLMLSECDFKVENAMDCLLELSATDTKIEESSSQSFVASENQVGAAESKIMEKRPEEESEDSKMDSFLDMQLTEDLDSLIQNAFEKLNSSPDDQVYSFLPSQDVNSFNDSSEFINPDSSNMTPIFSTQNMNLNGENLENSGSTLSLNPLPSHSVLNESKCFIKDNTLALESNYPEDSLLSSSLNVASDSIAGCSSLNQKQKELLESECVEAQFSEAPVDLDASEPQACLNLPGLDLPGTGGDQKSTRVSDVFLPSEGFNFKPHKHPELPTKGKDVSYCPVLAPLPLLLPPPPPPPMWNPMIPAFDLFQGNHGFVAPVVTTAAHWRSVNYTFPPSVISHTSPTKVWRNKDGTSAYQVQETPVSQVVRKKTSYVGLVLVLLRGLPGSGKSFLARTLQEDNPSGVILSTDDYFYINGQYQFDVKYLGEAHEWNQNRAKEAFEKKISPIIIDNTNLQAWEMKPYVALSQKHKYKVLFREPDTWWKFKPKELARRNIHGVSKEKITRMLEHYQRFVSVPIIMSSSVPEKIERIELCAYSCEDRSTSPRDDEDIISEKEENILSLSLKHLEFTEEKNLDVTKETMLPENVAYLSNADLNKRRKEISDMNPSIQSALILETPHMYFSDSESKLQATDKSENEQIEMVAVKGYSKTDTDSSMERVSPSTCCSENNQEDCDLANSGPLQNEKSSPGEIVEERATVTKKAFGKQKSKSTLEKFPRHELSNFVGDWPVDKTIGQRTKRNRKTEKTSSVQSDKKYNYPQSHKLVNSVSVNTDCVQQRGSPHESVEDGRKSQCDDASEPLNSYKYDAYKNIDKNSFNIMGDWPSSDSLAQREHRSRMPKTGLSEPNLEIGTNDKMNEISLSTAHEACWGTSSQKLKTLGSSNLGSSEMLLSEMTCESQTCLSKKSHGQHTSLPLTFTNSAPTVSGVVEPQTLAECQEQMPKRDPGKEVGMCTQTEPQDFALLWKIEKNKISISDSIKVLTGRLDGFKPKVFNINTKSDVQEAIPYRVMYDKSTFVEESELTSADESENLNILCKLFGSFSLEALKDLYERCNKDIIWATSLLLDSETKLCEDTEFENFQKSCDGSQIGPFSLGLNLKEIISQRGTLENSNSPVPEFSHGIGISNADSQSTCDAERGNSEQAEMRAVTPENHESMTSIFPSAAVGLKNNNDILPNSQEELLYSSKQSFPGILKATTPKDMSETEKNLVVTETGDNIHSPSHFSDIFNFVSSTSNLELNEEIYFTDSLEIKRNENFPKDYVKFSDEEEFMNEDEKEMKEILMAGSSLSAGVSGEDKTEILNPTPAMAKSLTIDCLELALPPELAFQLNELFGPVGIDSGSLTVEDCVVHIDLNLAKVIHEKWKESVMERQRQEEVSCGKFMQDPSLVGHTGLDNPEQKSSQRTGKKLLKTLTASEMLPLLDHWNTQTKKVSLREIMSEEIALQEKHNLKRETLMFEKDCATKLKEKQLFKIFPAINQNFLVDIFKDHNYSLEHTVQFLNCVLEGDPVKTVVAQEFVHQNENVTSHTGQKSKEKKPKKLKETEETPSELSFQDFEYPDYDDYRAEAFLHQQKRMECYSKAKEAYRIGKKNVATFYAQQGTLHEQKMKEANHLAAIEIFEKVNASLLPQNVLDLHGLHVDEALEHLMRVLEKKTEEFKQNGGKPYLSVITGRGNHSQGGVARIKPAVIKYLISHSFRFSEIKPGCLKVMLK
active: vorinostat -0.369
inactive: [1] -0.075 | silmitasertib -0.004 | [2] -0.001 | entospletinib -0.029

NOA1 (UniProt Q8NC60)
active: vorinostat -0.411
inactive: [1] 0.065 | silmitasertib 0.049 | [2] 0.048 | entospletinib -0.008

PARP14 (UniProt Q460N5)
active: vorinostat -0.391
inactive: [1] -0.006 | silmitasertib 0.009 | [2] 0.149 | entospletinib -0.014

MYO1D (UniProt O94832)
active: vorinostat -0.418
inactive: [1] 0.046 | silmitasertib 0.012 | [2] -0.027 | entospletinib -0.002

NEBL isoform 2 (UniProt O76041)
inactive: [1] -0.019 | vorinostat 0.146 | silmitasertib -0.019 | [2] -0.016 | entospletinib -0.01

MTHFD1, A0A384N5Y3
active: vorinostat -0.243
inactive: [1] 0.036 | silmitasertib 0.056 | [2] 0.028 | entospletinib 0.026

MSH6 (UniProt P52701)
inactive: [1] 0.008 | silmitasertib 0.063 | [2] 0.016 | entospletinib -0.012
active: vorinostat -0.287

NTPCR (UniProt Q9BSD7)
inactive: [1] 0.014 | silmitasertib 0.029 | [2] 0.003 | entospletinib 0.059
active: vorinostat -0.331

NUP210 (UniProt Q8TEM1)
active: vorinostat 0.276
inactive: [1] -0.006 | silmitasertib 0.022 | [2] -0.013 | entospletinib -0.038

NUMB (UniProt P49757)
active: vorinostat -0.315
inactive: [1] 0 | silmitasertib -0.014 | [2] -0.066 | entospletinib 0

NAA35 (UniProt Q5VZE5)
active: vorinostat -0.308
inactive: [1] -0.04 | silmitasertib 0.017 | [2] 0.004 | entospletinib 0.028

OSBPL3 isoform 2 (UniProt Q9H4L5)
inactive: [1] -0.087 | [2] 0.062 | entospletinib 0.052
active: vorinostat -0.36 | silmitasertib 0.402

OPA1 isoform 2 (UniProt O60313)
inactive: [1] 0.002 | vorinostat 0.014 | silmitasertib 0.027 | [2] 0.009 | entospletinib -0.004

OSBPL1A (UniProt Q9BXW6)
inactive: vorinostat 0.128 | silmitasertib -0.19 | [2] -0.14

NBEAL2 (UniProt Q6ZNJ1)
active: vorinostat -0.341
inactive: [1] -0.025 | silmitasertib 0.047 | [2] 0.02 | entospletinib 0.026

ORC1 (UniProt Q13415)
inactive: entospletinib -0.047

NSA2 (UniProt O95478)
inactive: [1] 0.035 | vorinostat -0.073 | silmitasertib -0.042 | entospletinib 0.208

NDUFAF5 (UniProt Q5TEU4)
inactive: [1] -0.023 | vorinostat 0.065 | silmitasertib 0.002 | [2] -0.006 | entospletinib -0.046

NOCT (UniProt Q9UK39)
Sequence of UniProt Q9UK39 (Q9UK39 whole entry, looked up): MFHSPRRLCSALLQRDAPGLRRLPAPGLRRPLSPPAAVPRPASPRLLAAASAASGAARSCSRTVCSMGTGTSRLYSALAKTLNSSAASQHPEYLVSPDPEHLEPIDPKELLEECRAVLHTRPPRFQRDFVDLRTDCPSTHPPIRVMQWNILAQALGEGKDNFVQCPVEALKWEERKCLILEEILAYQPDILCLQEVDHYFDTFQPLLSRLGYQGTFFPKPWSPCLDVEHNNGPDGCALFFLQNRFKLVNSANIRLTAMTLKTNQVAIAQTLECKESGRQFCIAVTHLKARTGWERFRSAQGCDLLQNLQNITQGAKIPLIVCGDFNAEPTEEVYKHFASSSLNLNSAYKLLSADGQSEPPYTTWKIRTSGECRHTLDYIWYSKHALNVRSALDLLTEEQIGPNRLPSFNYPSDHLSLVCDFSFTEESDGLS
active: vorinostat -0.886
inactive: silmitasertib 0.004 | [2] -0.036 | entospletinib -0.301

NRIP1 (UniProt P48552)
inactive: vorinostat 0.274 | silmitasertib 0 | [2] 0.06

NGLY1 (UniProt Q96IV0)
inactive: [1] -0.014 | silmitasertib 0.041 | [2] 0.018 | entospletinib 0.034
active: vorinostat -0.29

PAGE4 (UniProt O60829)
Sequence of UniProt O60829 (O60829 whole entry, looked up): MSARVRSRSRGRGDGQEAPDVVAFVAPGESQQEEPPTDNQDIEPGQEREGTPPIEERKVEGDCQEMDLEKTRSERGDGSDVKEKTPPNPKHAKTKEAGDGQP
inactive: silmitasertib 0.06 | [2] -0.074 | entospletinib -0.054
active: vorinostat -0.425

NEXN (UniProt Q0ZGT2)
inactive: [1] 0.144 | vorinostat -0.335 | silmitasertib -0.038 | entospletinib 0.042

MYH6 (UniProt P13533)
inactive: vorinostat 0.209 | silmitasertib -0.053 | [2] 0.188 | entospletinib 0.102

NFATC1 (UniProt O95644)
inactive: [1] 0.014 | silmitasertib 0.07 | [2] 0.033 | entospletinib -0.047
active: vorinostat -0.364

NR3C1 isoform 3 (UniProt P04150)
inactive: [1] -0.124 | silmitasertib 0.05 | [2] 0.046 | entospletinib -0.064
